Among the data in PubChem BioAssay (NCATS) are Potency values, retold here.

Structures are written as SMILES. Inconclusive results are not listed. Active and inactive are the calls of the source. The call rests on the fitted dose curve; in most records, active means well fitted inhibition curve with a large enough effect; inconclusive means small, poorly fitted or top-dose-only effect; inactive means flat fitted curve, though single readings scatter.

What all share (assay): qHTS profiling for inhibitors of Plasmodium falciparum proliferation (AID 504749); further: nearly all actives have a fitted effect of over 60% in size
Settings in all cases: P. falciparum in erythrocytes, SYBR Green DNA, 72 h; series mostly up to 28.7 µM
For orientation: qHTS replaces the single test concentration by a dilution series.

One test concerns DIV17. In a few lines:
(§1)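 P. falciparum-infected erythrocytes (0.3% parasitemia, 2.5% hematocrit final) were exposed to compounds for 72 h at 37 C in 5% CO2, then lysed with SYBR Green buffer overnight at room temperature; parasite DNA fluorescence was normalized to artemisinin and DMSO controls.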

For another test, the system named is DIV30. In a few lines:
as §1

The next test deals with Dd2. The procedure, abridged:
as §1

The next test relates to ECU. In a few lines:
as §1

In another test the test system is FAB9. The procedure, abridged:
as §1

The next test concerns GB4. The procedure, abridged: as §1
Another test has as its system HB3. The procedure, abridged: as §1
For the next test, the system named is JCK. The procedure, abridged: as §1
For the next test, the system named is N140. The procedure, abridged:
as §1

For the next test, the system named is P93_24. The procedure, abridged:
as §1

The next test has as its system P94_40. The procedure, abridged: as §1
A further test has as its system PAD. In a few lines: as §1
The next test concerns PC15. In a few lines:
as §1

The next test has as its system PC26. The procedure, abridged: as §1
Another test relates to PC49. The procedure, abridged:
as §1

The next test has as its system SC27B. The procedure, abridged: as §1
A further test relates to TAB109. The procedure, abridged: as §1
The test system of the next test is TAB113. In a few lines:
as §1

Another test deals with TAB165. The procedure, abridged:
as §1

The subject of a further test is ICS. The procedure, abridged:
as §1
Potency means the concentration at half of the fitted maximal effect.

For `COc1ccc(-c2ccc3cc(C(=O)O)ccc3c2)cc1C12CC3CC(CC(C3)C1)C2`, the Potency entry with DIV17, with DIV30, with Dd2, in the test with ECU, with FAB9 and with GB4 was “inactive” in each case. For the same molecule, the Potency result in the test on HB3, in the test with JCK, in the test with N140, with P93_24, in the test on P94_40 and with PAD was “inactive” throughout. Further, the Potency result in the test on PC15, in the test on PC26, in the test on PC49, in the test with SC27B, with TAB109 and with TAB113 was “inactive” in each case. For the same molecule, the Potency entry with TAB165 was “inactive”.

For `C[C@@H](NCCCc1cccc(C(F)(F)F)c1)c1cccc2ccccc12`, the Potency in the test with DIV17 is 5.36 µM (active); in the test on DIV30, 7.57 µM (active); in the test with Dd2, 5.01 µM (active); in the test on ECU, 3.16 µM (active); in the test with GB4, 12 µM (active); in the test with HB3 it was 12.6 µM (active). Moreover, the Potency in the test with ICS was 1.78 µM (active); in the test on N140 it was 2.82 µM (active); in the test on P93_24, 6.31 µM (active); with P94_40 it was 5.01 µM (active); with PAD, 2 µM (active); in the test on PC15 it was 11.2 µM (active). In addition, the Potency in the test on PC26 was 4.78 µM (active); in the test with SC27B it was 6.31 µM (active); in the test on TAB109, 4.47 µM (active); in the test on TAB113 it was 3.55 µM (active); in the test on TAB165 it was 3.98 µM (active). In the test on FAB9, the Potency result is “inactive”.

For `CC(C)Cn1cnc2c(N)nc3ccccc3c21`, the Potency entry in the test with DIV17, with DIV30, with Dd2, in the test on ECU, in the test with FAB9 and in the test with GB4 was “inactive” each time. The Potency result with ICS, in the test with JCK, with N140, in the test on P93_24, with P94_40 and in the test with PAD was “inactive” in each case. Also, the Potency result in the test with PC15, in the test on PC26, in the test with PC49, in the test with SC27B, with TAB109 and in the test on TAB165 was “inactive” in each case.

Regarding `COc1cc(NS(=O)(=O)c2ccc(N)cc2)nc(OC)n1`, the Potency entry with DIV17, in the test with DIV30, in the test with Dd2, in the test with ECU, with FAB9 and with GB4 was “inactive” in each case. Further, the Potency result in the test on HB3, with JCK, in the test on N140, in the test with P93_24, with P94_40 and with PAD was “inactive” throughout. Further, the Potency result with PC15, in the test with PC49, with SC27B, in the test on TAB109, with TAB113 and with TAB165 was “inactive” in each case.

As for `COc1c(N2CCNC(C)C2)c(F)cc2c(=O)c(C(=O)O)cn(C3CC3)c12` (stereo not given), the Potency entry in the test on DIV17, with DIV30, with ECU, with FAB9, with GB4 and with HB3 was “inactive” throughout. Also, the Potency entry with ICS, in the test on JCK, in the test on N140, in the test with P93_24, in the test with P94_40 and in the test on PAD was “inactive” in each case. Besides, the Potency entry in the test on PC15, with PC26, with PC49, in the test on SC27B, with TAB113 and in the test on TAB165 was “inactive” in each case.

As for `CCCc1nc(C)c2c(=O)[nH]c(-c3cc(S(=O)(=O)N4CCN(CC)CC4)ccc3OCC)nn12`, the Potency was 10.7 µM (active) with DIV17, 4.47 µM (active) with ICS and 8.91 µM (active) with P93_24. Also, the Potency result with Dd2, in the test with FAB9, in the test with GB4, in the test on JCK, with P94_40 and in the test with PC26 was “inactive” each time. Besides, the Potency entry in the test with TAB109 and in the test with TAB113 was “inactive” each time.

Turning to `CCn1cc(C(=O)O)c(=O)c2cc(F)c(N3CCNCC3)cc21`, the Potency result in the test on DIV17, in the test on DIV30, with ECU, with FAB9, in the test with HB3 and in the test with JCK was “inactive” each time. Moreover, the Potency result with PAD, with PC15, in the test on PC26, in the test with PC49, in the test with SC27B and in the test with TAB113 was “inactive” throughout. Further, the Potency result in the test with TAB165 is “inactive”.

`COc1cc2c(Nc3ccc(Br)cc3F)ncnc2cc1OCC1CCN(C)CC1`: the Potency with DIV17 was 2.39 µM (active); with Dd2, 8.91 µM (active); in the test with ECU it was 3.16 µM (active); in the test on FAB9, 10 µM (active); with GB4, 1.51 µM (active); in the test with HB3, 5.01 µM (active). The Potency in the test with ICS is 3.98 µM (active); in the test with N140, 2.51 µM (active); in the test with P93_24, 2 µM (active); in the test with P94_40, 2.82 µM (active); in the test with PAD, 2.24 µM (active); in the test with PC15 it was 7.08 µM (active). Moreover, the Potency in the test with SC27B was 2.82 µM (active); in the test with TAB109, 2.24 µM (active); in the test on TAB113, 2.24 µM (active); with TAB165, 3.55 µM (active).

For the molecule `N[C@@H](Cc1ccc(O)c(O)c1)C(=O)O`, the Potency entry with DIV17, with DIV30, in the test with GB4 and in the test with PC26 was “inactive” in each case.

As for `C1CCC(C(CC2CCCCN2)C2CCCCC2)CC1` (stereo not given), the Potency with DIV17 is 3.38 µM (active); in the test on Dd2 it was 12.6 µM (active); in the test with ECU, 5.01 µM (active); in the test on GB4 it was 9.53 µM (active); in the test with HB3, 11.2 µM (active); in the test with ICS, 1.12 µM (active). Besides, the Potency was 12.6 µM (active) with JCK; 10 µM (active) with N140; 12.6 µM (active) with P93_24; 11.2 µM (active) in the test with P94_40; 6.31 µM (active) in the test on PAD; 5.01 µM (active) in the test with PC15. Moreover, the Potency in the test with PC26 was 7.57 µM (active); with PC49, 2.82 µM (active); in the test on SC27B it was 7.94 µM (active); in the test on TAB109, 5.62 µM (active); with TAB113 it was 6.31 µM (active); with TAB165, 10 µM (active).

On to `Oc1c(Cl)cc(Cl)c2cccnc12`, for which the Potency result in the test with Dd2, with FAB9, in the test on HB3, with JCK, with PC15 and in the test with PC26 was “inactive” throughout. Further, the Potency entry in the test with PC49 was “inactive”. Also, the Potency in the test on GB4 was 12 µM (active); in the test with ICS it was 7.94 µM (active); with N140 it was 12.6 µM (active); in the test on P94_40, 11.2 µM (active); in the test with TAB165, 10 µM (active).

`O=C(O)c1cn(C2CC2)c2cc(N3CCNCC3)c(F)cc2c1=O`: the Potency result in the test on DIV17, with ECU, in the test with FAB9, in the test on JCK, in the test on PAD and with PC15 was “inactive” each time. Also, the Potency result in the test on PC49, in the test with SC27B and in the test with TAB113 was “inactive” in each case. Besides, the results for the Potency in the test with Dd2, with ICS and in the test on TAB109 were 3.16 µM (active), 3.16 µM (active) and 2.24 µM (active), respectively.

In the case of `O=c1oc2c(O)c(O)cc3c(=O)oc4c(O)c(O)cc1c4c23`, the Potency in the test on Dd2 is 2 µM (active); with GB4, 0.849 µM (active); in the test with HB3, 2 µM (active); with ICS, 0.891 µM (active); in the test with PC15, 6.31 µM (active); in the test with TAB165, 1.41 µM (active). For the same molecule, the Potency entry with JCK and with PC49 was “inactive” in each case.

For `CC[C@H](C)C(=O)O[C@H]1C[C@@H](C)C=C2C=C[C@H](C)[C@H](CC[C@@H]3C[C@@H](O)CC(=O)O3)[C@H]21`, the Potency entry with DIV30, in the test on Dd2, in the test on ECU, in the test with FAB9, with GB4 and with HB3 was “inactive” in each case. Moreover, the Potency entry with ICS, with JCK, in the test with N140, in the test with P93_24, in the test on P94_40 and in the test on PAD was “inactive” throughout. The Potency entry with PC15, in the test with PC26, with PC49, with SC27B, in the test with TAB109 and in the test with TAB113 was “inactive” in each case. For the same molecule, in the test on TAB165, the Potency entry is “inactive”.

Take `CC[C@H](NC(C)C)[C@H](O)c1ccc(O)c2[nH]c(=O)ccc12`: the Potency entry in the test on DIV17, in the test on Dd2, in the test on ECU, in the test on FAB9, with GB4 and in the test with HB3 was “inactive” in each case. Further, the Potency result with ICS, in the test on JCK, in the test on N140, in the test on P93_24, with P94_40 and with PAD was “inactive” throughout. The Potency entry in the test on PC15, in the test on PC26, in the test on PC49, in the test on SC27B, with TAB109 and in the test on TAB113 was “inactive” each time. For the same molecule, the Potency result with TAB165 is “inactive”.

As for `CN(Cc1cc(Br)cc(Br)c1N)C1CCCCC1`, the Potency result with DIV17, in the test on DIV30, in the test on ECU, with FAB9, with JCK and in the test with N140 was “inactive” each time. In addition, the Potency result with PAD, in the test on PC15, with PC26, in the test on PC49, in the test with SC27B and with TAB109 was “inactive” each time. For the same molecule, the Potency result with TAB113 is “inactive”.

Take `CCCCOc1ccc(CC(=O)NO)cc1`: the Potency with DIV17 was 2.87 µM (active); in the test on DIV30, 2.56 µM (active); in the test on Dd2 it was 3.55 µM (active); in the test on GB4, 3.22 µM (active); with HB3, 3.98 µM (active); in the test with ICS it was 3.16 µM (active). In addition, the Potency was 3.98 µM (active) in the test on N140; 1.58 µM (active) with P93_24; 2 µM (active) in the test on P94_40; 1.41 µM (active) in the test on PAD; 2.24 µM (active) in the test with TAB109; 3.16 µM (active) in the test on TAB165. For the same molecule, the Potency result with PC15 and in the test with PC49 was “inactive” each time.
